Source: the supplement of paper PMC11732987, “Enantioselective OTUD7B fragment discovery through chemoproteomics screening and high-throughput optimisation” (Communications Chemistry, 2025)

Experiments:
Experiment in all cases: log2 ratio of Biotin-Ahx-Ub-VS probe labelling (fragment/DMSO); higher = less target engagement (more negative = stronger competition), active = hit call of the paper (q ≤ 0.05, log2 ratio ≤ -1)
Conditions in all cases: compound concentration: 200 uM; treatment time: 3 h
USP34 = USP34 (UniProt Q70CQ2)
How it was run: (§1)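 Global-median-normalised Spectronaut label-free quantities were compared by unpaired t-test, and values are average log2 ratios of fragment over vehicle. Only proteins with ≥2 unique peptides were used. HEK293T lysate (495 µg per sample) was treated in triplicate with fragment at 200 µM or vehicle for 3 h and then with Biotin-Ahx-Ub-VS at 0.5 µM final for 1 h. Labelled DUBs were then NeutrAvidin-enriched, digested with LysC and trypsin, and run by diaPASEF LC-MS/MS.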

USP36 = biological target: T1, USP36 (UniProt Q9P275)
T1 sequence (whole entry): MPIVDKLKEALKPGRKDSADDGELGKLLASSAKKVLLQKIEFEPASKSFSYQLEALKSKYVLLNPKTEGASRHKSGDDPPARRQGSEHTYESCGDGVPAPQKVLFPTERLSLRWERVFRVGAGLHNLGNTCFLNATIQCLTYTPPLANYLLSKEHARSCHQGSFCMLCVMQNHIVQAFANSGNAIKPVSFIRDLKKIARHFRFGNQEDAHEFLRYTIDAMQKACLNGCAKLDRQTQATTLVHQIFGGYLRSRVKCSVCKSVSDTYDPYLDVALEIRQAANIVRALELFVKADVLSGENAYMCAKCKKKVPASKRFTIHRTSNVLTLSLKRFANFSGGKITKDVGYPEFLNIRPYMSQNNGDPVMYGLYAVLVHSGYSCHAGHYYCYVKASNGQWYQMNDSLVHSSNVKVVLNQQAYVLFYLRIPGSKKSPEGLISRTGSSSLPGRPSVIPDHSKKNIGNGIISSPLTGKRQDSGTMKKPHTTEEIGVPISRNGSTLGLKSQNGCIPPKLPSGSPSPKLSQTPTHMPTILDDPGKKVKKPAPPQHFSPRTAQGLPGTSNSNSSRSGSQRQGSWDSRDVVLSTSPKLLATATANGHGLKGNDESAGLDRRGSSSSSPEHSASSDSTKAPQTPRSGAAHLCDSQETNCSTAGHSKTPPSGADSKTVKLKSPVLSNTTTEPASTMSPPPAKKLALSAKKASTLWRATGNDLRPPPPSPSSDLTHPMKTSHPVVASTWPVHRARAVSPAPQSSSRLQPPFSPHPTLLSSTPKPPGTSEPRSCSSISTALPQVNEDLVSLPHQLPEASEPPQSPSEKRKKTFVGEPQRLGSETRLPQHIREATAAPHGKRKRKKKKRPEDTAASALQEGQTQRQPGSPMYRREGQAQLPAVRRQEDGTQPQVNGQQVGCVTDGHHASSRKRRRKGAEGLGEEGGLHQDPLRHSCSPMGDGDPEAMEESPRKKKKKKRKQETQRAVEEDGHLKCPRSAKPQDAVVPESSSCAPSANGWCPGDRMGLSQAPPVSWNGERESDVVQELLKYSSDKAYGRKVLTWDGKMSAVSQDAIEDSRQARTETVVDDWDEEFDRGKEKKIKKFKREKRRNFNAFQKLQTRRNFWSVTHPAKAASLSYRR
How it was run: as §1

USP38 = biological target: T2, USP38 (UniProt Q8NB14)
T2 sequence (whole entry): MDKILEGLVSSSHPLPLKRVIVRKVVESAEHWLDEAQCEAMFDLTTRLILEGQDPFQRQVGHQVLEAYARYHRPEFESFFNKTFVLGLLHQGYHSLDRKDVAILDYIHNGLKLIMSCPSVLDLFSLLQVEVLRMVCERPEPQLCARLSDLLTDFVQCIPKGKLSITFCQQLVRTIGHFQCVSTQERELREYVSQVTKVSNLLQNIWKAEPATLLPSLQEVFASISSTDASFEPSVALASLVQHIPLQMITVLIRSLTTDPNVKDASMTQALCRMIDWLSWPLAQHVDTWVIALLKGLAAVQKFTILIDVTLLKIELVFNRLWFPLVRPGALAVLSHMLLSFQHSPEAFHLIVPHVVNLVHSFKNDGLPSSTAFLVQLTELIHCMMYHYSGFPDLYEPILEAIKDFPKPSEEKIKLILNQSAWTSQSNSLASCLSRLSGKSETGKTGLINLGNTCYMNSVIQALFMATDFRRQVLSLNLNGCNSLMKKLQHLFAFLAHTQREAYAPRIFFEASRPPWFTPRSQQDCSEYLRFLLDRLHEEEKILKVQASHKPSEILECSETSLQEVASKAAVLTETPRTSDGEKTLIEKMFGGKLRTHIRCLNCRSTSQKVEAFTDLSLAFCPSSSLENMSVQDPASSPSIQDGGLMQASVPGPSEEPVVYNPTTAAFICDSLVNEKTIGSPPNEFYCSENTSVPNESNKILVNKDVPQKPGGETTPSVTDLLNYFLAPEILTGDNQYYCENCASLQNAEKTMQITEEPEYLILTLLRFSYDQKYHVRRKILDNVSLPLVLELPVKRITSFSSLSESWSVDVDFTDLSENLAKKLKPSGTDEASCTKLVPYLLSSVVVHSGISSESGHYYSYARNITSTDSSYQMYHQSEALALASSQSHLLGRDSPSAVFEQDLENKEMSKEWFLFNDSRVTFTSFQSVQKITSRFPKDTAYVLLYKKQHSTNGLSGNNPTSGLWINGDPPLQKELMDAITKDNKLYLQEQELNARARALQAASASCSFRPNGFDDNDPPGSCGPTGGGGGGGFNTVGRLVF
How it was run: as §1

USP39 = biological target: T3, USP39 (UniProt Q53GS9)
T3 sequence (whole entry): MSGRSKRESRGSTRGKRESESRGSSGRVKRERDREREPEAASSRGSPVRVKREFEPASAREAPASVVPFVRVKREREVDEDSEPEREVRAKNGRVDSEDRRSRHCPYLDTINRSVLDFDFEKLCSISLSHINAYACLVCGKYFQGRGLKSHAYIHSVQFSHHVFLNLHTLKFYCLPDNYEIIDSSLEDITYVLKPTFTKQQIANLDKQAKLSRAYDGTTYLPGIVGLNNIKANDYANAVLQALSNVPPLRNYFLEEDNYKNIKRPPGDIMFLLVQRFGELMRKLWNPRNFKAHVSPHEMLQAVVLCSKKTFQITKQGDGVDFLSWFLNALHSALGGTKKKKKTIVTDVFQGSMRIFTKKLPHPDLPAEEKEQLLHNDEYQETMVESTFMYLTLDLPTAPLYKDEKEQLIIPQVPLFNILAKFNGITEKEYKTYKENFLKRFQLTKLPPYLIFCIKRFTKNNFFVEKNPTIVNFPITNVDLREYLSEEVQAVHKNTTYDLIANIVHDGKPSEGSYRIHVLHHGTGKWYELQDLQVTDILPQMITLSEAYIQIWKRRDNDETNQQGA
How it was run: as §1

USP4 = biological target: T4, USP4 (UniProt Q13107)
T4 sequence (whole entry): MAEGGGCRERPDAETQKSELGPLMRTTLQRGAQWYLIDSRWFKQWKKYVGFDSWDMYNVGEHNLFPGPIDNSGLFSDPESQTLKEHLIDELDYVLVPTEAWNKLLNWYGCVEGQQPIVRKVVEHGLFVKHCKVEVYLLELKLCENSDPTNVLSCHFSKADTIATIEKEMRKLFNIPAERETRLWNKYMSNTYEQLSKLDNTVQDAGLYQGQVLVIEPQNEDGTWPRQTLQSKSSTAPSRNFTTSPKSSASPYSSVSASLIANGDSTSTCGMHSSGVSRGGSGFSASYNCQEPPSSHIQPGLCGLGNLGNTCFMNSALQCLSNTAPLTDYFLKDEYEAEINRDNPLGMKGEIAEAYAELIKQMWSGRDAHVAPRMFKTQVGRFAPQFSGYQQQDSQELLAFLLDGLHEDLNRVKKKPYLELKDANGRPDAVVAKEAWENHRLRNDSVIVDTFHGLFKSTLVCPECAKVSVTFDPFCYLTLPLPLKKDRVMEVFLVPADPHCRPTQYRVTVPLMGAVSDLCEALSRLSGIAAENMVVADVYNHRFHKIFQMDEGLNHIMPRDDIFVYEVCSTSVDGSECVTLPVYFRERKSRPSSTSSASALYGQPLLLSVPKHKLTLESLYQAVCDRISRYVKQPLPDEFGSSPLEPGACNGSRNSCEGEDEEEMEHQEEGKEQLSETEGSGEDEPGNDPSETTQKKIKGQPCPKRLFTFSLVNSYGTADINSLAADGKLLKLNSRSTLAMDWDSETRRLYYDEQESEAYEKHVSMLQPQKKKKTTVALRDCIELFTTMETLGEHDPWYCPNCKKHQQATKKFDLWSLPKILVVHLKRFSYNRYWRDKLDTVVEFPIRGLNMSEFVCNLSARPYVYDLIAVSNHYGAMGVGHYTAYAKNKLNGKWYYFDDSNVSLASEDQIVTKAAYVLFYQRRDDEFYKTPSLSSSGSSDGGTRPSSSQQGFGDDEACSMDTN
How it was run: as §1

Measured: log2 ratio of Biotin-Ahx-Ub-VS probe labelling

Chain of USP34 (Q70CQ2 whole entry, the tested form may be a part): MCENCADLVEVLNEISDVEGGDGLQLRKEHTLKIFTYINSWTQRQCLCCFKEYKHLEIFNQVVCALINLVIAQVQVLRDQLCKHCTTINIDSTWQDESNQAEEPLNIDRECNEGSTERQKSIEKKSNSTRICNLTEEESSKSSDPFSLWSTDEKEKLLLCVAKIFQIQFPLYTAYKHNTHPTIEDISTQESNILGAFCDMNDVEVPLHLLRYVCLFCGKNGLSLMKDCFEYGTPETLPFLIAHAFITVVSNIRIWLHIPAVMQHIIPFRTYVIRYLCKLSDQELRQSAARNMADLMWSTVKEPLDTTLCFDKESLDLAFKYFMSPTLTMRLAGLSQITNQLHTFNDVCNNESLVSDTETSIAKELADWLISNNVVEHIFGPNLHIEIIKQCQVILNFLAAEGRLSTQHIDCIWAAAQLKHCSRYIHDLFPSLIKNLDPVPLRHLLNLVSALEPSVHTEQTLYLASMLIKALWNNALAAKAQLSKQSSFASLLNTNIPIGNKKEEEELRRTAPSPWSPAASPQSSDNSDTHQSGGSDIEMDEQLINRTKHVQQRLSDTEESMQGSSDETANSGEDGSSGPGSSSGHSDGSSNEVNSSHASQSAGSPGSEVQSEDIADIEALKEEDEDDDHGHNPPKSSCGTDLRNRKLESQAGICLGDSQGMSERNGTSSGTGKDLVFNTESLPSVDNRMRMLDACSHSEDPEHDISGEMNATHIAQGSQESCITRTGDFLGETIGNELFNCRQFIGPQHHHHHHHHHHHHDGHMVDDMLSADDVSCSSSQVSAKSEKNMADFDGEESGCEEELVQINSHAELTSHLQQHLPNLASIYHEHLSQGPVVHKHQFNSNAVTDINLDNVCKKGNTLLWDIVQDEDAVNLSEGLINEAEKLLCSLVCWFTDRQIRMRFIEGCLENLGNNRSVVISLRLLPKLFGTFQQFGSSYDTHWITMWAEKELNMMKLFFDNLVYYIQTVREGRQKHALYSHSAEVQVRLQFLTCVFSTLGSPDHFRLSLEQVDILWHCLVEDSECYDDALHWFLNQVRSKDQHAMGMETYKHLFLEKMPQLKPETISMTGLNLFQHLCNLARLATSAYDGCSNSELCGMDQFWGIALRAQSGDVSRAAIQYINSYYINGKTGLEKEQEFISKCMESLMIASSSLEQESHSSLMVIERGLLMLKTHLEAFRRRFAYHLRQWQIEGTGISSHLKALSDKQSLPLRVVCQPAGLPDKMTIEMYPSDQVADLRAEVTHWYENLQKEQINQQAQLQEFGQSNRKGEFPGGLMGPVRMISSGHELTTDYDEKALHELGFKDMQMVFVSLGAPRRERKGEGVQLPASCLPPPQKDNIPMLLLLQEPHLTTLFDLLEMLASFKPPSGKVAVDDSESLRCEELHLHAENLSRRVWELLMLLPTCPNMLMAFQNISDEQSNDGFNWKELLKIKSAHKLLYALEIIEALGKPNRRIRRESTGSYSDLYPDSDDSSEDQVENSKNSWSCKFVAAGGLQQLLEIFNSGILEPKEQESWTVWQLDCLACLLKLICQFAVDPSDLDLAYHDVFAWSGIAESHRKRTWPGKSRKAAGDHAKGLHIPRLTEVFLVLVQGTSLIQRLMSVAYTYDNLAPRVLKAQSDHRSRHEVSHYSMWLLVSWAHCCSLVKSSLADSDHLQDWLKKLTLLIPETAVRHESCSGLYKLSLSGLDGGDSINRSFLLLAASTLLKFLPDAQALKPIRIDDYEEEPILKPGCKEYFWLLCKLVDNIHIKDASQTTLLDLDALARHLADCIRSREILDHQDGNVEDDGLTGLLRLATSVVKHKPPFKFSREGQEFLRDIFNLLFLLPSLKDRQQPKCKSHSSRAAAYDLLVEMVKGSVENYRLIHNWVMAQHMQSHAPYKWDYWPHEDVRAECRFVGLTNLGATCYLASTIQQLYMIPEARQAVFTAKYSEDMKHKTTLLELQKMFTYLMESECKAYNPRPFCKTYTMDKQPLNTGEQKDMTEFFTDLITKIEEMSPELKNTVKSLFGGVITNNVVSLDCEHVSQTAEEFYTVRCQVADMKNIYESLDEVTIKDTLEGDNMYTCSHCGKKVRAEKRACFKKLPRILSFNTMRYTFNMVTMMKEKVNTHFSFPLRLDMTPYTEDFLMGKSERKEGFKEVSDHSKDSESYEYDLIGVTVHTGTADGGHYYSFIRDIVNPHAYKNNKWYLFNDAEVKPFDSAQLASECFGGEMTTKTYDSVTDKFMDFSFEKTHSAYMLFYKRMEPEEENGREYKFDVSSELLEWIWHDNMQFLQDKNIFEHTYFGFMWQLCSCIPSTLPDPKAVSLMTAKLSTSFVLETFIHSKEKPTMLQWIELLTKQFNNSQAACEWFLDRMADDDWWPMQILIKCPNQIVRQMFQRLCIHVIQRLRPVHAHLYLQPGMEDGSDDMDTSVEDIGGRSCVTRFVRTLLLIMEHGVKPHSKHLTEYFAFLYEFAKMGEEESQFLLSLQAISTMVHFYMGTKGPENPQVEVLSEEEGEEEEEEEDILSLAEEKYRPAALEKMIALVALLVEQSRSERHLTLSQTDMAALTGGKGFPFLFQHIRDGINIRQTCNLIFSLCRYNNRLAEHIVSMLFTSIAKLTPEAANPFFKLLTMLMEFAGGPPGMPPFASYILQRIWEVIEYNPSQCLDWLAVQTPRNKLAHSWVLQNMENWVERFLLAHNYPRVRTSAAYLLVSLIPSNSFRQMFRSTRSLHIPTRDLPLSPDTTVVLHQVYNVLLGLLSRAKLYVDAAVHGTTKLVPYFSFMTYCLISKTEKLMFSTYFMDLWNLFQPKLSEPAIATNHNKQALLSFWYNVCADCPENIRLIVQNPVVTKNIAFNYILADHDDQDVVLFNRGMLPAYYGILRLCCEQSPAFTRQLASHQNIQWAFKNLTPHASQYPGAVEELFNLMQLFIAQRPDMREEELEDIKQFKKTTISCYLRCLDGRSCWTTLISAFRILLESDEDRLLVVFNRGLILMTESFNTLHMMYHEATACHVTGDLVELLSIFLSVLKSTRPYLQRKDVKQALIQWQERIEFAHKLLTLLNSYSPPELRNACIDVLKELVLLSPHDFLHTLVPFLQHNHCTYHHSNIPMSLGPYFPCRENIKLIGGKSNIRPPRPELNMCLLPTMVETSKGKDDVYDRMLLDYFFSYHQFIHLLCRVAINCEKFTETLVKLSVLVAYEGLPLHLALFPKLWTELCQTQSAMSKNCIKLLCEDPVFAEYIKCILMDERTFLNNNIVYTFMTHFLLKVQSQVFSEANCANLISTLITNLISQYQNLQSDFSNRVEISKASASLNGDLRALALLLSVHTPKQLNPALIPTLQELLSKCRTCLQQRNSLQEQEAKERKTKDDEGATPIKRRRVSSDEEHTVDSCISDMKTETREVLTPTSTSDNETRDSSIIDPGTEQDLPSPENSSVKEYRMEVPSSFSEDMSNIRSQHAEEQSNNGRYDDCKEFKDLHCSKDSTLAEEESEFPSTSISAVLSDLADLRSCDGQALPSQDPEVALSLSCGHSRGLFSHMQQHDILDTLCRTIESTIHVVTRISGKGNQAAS

Cl.Cn1cnc2cc(CNC(=O)CCl)ccc21
inactive: USP34 -0.0912 | USP36 -0.188 | USP38 -0.21 | USP39 -0.337 | USP4 -0.0327
